Test results: PubChem BioAssay (Tox21)
Results filed as inconclusive are left out. Activity calls are given as the source filed them. Unless noted, calls follow the shape of the dose curve; as a rule, active = well fitted curve in the direction sought with a large enough effect in the repeat runs; inconclusive = weak or mixed curves; inactive = no such curve, though single readings can be large; an effect the other way counts as inactive or inconclusive.

Tests used:
[1] = qHTS assay to identify small molecule antagonists of the estrogen related receptor (ERR) signaling pathway from Tox21 library - cell viability counter screen (AID 1224834); also: nearly all actives have a fitted effect of over 30% in size
Outline: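 Seeded ERR cells were rested 6 h at 37 C/5% CO2 before compounds, positive and negative controls or DMSO were added. Incubation continued for 17.5 h, and viability was then quantified by CellTiter-Fluor fluorescence.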

[2] = target: Luciferin 4-monooxygenase (Photinus pyralis) (UniProt P08659); test: qHTS assay to identify small molecule inhibitors of firefly luciferase (AID 1224835); also: nearly all actives have a fitted effect of over 25% in size
Chain of Luciferin 4-monooxygenase (Photinus pyralis) (P08659 whole entry, looked up): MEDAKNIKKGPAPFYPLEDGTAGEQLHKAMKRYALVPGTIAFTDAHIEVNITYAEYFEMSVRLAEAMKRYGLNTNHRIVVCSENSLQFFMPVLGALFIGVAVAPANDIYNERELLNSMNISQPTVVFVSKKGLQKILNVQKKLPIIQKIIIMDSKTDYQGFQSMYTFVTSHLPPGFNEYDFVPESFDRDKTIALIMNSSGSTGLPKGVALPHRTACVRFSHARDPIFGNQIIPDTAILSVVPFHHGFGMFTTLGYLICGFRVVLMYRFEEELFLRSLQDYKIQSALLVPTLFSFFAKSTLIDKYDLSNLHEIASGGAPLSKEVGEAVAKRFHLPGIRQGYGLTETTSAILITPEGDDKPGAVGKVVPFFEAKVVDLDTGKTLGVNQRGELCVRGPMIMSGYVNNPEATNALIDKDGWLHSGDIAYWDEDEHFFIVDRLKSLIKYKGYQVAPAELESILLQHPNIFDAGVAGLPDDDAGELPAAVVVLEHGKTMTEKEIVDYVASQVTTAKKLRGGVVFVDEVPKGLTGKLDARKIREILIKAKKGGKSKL
Outline: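 Inhibition of purified Photinus luciferase is measured by luminescence. Substrate levels (D-luciferin, ATP) sit at their KM values. Each compound is tested in a concentration series.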

[3] = qHTS assay to identify small molecule agonists of the constitutive androstane receptor (CAR) signaling pathway - cell viability counter screen (AID 1224836); also: nearly all actives have a fitted effect of over 45% in size
Outline: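 Fluorescence from CellTiter-Fluor indicates live cells after 23 h exposure. The human hepatoma line expresses hCAR and a CYP2B6-2.2kb reporter. Incubation medium contains 0.75 uM PK11195 (final).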

[4] = qHTS assay to identify small molecule antagonists of the constitutive androstane receptor (CAR) signaling pathway - cell viability counter screen (AID 1224837); also: nearly all actives have a fitted effect of over 45% in size
Outline: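 To flag cytotoxic false antagonists, HepG2 hCAR/CYP2B6-2.2kb cells were treated 23 hr with 15-concentration compound series and 50 nM CITCO at 37 C/5% CO2; CellTiter-Fluor fluorescence was the measured end point.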

[5] = target: Nuclear receptor subfamily 1 group I member 3 (Homo sapiens) (UniProt Q14994); test: qHTS assay to identify small molecule antagonists of the constitutive androstane receptor (CAR) signaling pathway (AID 1224838);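 also: HepG2 cells stably expressing hCAR with CYP2B6 luciferase reporter stimulated by CITCO; nearly all actives have a fitted effect of over 40% in size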
Chain of Nuclear receptor subfamily 1 group I member 3 (Homo sapiens) (Q14994 whole entry, looked up): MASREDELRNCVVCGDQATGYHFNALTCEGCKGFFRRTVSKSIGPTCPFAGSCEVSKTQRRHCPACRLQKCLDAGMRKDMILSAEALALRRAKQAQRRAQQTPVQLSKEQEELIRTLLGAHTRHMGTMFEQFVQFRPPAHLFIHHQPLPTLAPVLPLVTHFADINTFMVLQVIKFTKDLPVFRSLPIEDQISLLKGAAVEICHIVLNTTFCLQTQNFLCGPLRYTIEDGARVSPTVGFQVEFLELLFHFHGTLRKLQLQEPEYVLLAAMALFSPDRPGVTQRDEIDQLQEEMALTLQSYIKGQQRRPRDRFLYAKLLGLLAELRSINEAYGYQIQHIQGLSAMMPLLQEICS
Outline: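 Human hepatoma HepG2 cells expressing hCAR and a CYP2B6 promoter (2.2 kb) luciferase construct; compound titration (15 points) with 50 nM CITCO final, 24 h at 37 C/5% CO2; luminescence via ONE-Glo after 30 min at room temperature.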

[6] = target: Nuclear receptor subfamily 1 group I member 3 (Homo sapiens) (UniProt Q14994); test: qHTS assay to identify small molecule agonists of the constitutive androstane receptor (CAR) signaling pathway (AID 1224839);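 also: HepG2 cells stably carrying human CAR and a CYP2B6 luciferase reporter; nearly all actives have a fitted effect of over 15% in size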
Outline: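 Stable hCAR/CYP2B6-2.2kb HepG2 line in DMEM with 10% FBS; compounds (15 concentrations) and 0.75 uM PK11195 final, 24 h at 37 C/5% CO2, then ONE-Glo luminescence after 30 min.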

[7] = qHTS assay to identify small molecule antagonists of the estrogen related receptor signaling pathway with the pleiotropic PPARgamma coactivator (PGC) from Tox21 10K library - cell viability counter screen (AID 1224840; active = well fitted cell-killing curve with a large enough effect in the repeat runs, not every such curve was filed as active; also: nearly all actives have a fitted effect of over 40% in size)
Outline: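 Seeded PGC/ERR cells (2,000/well, 6 h, 37 C/5% CO2) get compound by pin tool; 17.5 h incubation at 37 C; CellTiter-Fluor added, 30 min, fluorescence measured.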

[8] = target: Thyrotropin receptor (Homo sapiens) (UniProt P16473); test: qHTS assay to identify small molecule agonists of the thyroid stimulating hormone receptor (TSHR) signaling pathway (AID 1224843; calls by dose curve; also: nearly all actives have a fitted effect of over 45% in size)
Chain of Thyrotropin receptor (Homo sapiens) (P16473 whole entry, looked up): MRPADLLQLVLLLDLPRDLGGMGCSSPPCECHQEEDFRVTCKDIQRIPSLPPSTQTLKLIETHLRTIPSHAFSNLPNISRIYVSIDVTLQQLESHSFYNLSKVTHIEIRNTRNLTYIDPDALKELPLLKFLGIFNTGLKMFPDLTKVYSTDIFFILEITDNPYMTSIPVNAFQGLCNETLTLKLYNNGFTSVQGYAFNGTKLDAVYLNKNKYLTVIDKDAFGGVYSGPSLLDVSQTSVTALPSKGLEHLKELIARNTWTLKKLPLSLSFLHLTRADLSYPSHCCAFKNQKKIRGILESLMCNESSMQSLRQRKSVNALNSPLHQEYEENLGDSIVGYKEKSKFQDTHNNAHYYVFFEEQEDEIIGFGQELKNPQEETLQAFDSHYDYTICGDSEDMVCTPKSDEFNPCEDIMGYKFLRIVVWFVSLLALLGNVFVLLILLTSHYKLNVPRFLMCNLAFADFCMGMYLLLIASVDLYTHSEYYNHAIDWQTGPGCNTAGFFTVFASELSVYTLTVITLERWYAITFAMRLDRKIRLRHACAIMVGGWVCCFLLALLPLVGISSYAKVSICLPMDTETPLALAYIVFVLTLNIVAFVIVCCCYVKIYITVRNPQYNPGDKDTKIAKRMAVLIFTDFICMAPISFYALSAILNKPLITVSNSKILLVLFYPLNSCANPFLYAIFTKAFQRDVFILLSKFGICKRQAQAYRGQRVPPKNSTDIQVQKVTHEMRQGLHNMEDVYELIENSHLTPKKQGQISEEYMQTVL
Outline: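 A cell-based cAMP HTRF format was run in TSHR-transfected HEK293 cells, 800 per well. Treatment: 30 min, room temperature. Detection: 1 h with labelled cAMP and anti-cAMP cryptate. Concentration-response over 15 points, three replicates.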

[9] = qHTS assay to identify small molecule agonists of the hypoxia (HIF-1) signaling pathway - cell viability counter screen (AID 1224844; calls by dose curve; also: nearly all actives have a fitted effect of over 50% in size)
Outline: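 HRE-bla ME-180; 0.5% dFBS; cpd 17 h, 37C, 5% CO2; CellTiter-Glo lum., 30 min RT, post-FRET read, same wells.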

[10] = qHTS assay to identify small molecule agonists of H2AX (AID 1224845; active = well fitted activation curve with a large enough effect in the signal ratio in the repeat runs, not every such curve was filed as active; the % refers to the signal ratio)
Outline: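 Phospho-H2AX Ser139 measured by HTRF (ex 320 nm; em 665 and 620 nm) after 24 hr antibody incubation. Compounds, 15 concentrations, 0.76% DMSO, were applied to CHO-K1 cells for 3hr at 37C before lysis.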

[11] = qHTS assay to identify small molecule agonists of the hypoxia (HIF-1) signaling pathway (AID 1224846; active = well fitted activation curve with a large enough effect in the signal ratio in the repeat runs, not every such curve was filed as active; the % refers to the signal ratio)
Outline: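 Reporter induction in HRE-bla ME-180 cells is taken as agonism: cells sit 5 hrs after plating, receive compounds or DMSO only, incubate 17 hrs at 37C under 5% CO2, and are loaded with CCF4-AM for beta-lactamase FRET measurement.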

[12] = qHTS assay to identify small molecule agonists of H2AX - cell viability counter screen (AID 1224847; calls by dose curve; also: top concentration of the series differs between compounds; nearly all actives have a fitted effect of over 30% in size)
Outline: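 Viability of CHO-K1 (wild type) cells after 3 hr compound exposure was measured by CellTiter-Glo luminescence.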

[13] = qHTS RealTime-Glo MT Cell Viability Assay in HepG2 cells - 24 hour (AID 1224867); also: nearly all actives have a fitted effect of over 50% in size
Outline: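 Real-time, nonlytic viability: 600 HepG2 cells/well mixed with NanoLuc enzyme plus prosubstrate; 5 h settle, compound (DMSO) added by pintool; luminescence monitored over 40 h at 37 C.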

[14] = qHTS RealTime-Glo MT Cell Viability Assay in HEK293 cells - 32 hour (AID 1224868); also: top concentration of the series differs between compounds; nearly all actives have a fitted effect of over 50% in size
Outline: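 Cells + reagent dispensed (600 cells/well, HEK293) → 5 h at 37 C/5% CO2 → 23 nL compound in DMSO pinned → 40 h at 37 C → luminescence read at 0, 8, 16, 24, 32, 40 h.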

[15] = qHTS RealTime-Glo MT Cell Viability Assay in HepG2 cells - 40 hour (AID 1224870); also: nearly all actives have a fitted effect of over 50% in size
Outline: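 Real-time viability: cells seeded at 600 per well together with NanoLuc and cell-permeant prosubstrate, compounds added after 5 h incubation. Luminescence tracked at 0, 8, 16, 24, 32 and 40 h of exposure.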

[16] = A CellTox Green Cytotoxicity Assay to monitor cytotoxicity in HEK293 cells - 0 hour (AID 1224869); also: nearly all actives have a fitted effect of over 50% in size
Outline: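 Tox21 screen in HEK293: membrane-impermeant cyanine dye fluoresces on binding dead-cell DNA; compound pinned 5 h post-seeding, plates held at 37 C, signal read repeatedly through 40 h.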

[17] = qHTS assay to identify small molecule agonists of the estrogen related receptor signaling pathway with the pleiotropic PPARgamma coactivator (PGC) from Tox21 10K library (AID 1224842); also: nearly all actives have a fitted effect of over 15% in size
Outline: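 Luminescence from One-Glo (30 min, room temperature) measured after PGC/ERR cells had 18 h at 37 C with pinned compound (23 nL in DMSO). Cells had been seeded at 2,000 per well and pre-incubated 6 h.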

[18] = qHTS assay to identify small molecule agonists of the estrogen related receptor (ERR) signaling pathway from Tox21 library (AID 1224849; calls by dose curve; also: nearly all actives have a fitted effect of over 15% in size); conditions: ERR reporter cell line, ONE-Glo luciferase, 18 h; at 92.4 µM (top of the series) unless noted
Outline: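 Tox21 compounds tested for ERR agonism in an NTP reporter cell line: 18 h treatment at 37 C, then ONE-Glo luminescence.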
% is scaled to controls: 0 for no effect and ±100 for the full control effect.

CCCCCCCC/C=C\CCCCCCCC(=O)OC
inactive: Potency [1] | Potency [2] | Potency [3] | Potency [4] | Potency [5] | Potency [6] | Potency [7] | Potency [8] | Potency [9] | Potency [10] | outcome [11] | Potency [12] | Potency [13] | Potency [14] | Potency [15]

Nc1c(I)cc(I)c(C(=O)N(CCC(=O)O)c2ccccc2)c1I
inactive: Potency [1] | Potency [2] | Potency [3] | Potency [4] | Potency [5] | Potency [6] | Potency [7] | Potency [9] | Potency [10] | outcome [11] | Potency [12] | Potency [13] | Potency [14] | Potency [16] | Potency [15]

CC(C)(C)C(=O)C(Oc1ccc(Cl)cc1)n1ccnc1 (stereo not drawn)
inactive: Potency [1] | Potency [2] | Potency [3] | Potency [4] | Potency [5] | Potency [6] | Potency [7] | Potency [17] | Potency [10] | Potency [12] | activity change, positive = activation [18] -21.7% [at 42.5 µM] | Potency [13] | Potency [16] | Potency [15]

C[N+](C)(C)CCOC(N)=O
inactive: Potency [1] | Potency [2] | Potency [3] | Potency [4] | Potency [5] | Potency [6] | Potency [7] | Potency [9] | Potency [10] | Potency [12] | Potency [13] | Potency [14] | Potency [16] | Potency [15]
